According to PubChem BioAssay AID651593 (National Center for Advancing Translational Sciences (NCATS), 2012):
About 860 (78%) of roughly 1,100 compounds were called active. Roughly 19% stayed inconclusive and do not appear here. Calls follow the shape of the dose curve; as a rule, active = well fitted activation curve with a large enough effect; inconclusive = small, poorly fitted or top-dose-only effect; inactive = flat fitted curve, though single readings scatter. So high a share suggests a set chosen from earlier hits. Some of the results follow.

assay: qHTS of Nrf2 Activators: Hit Validation in Primary Assay; details: Nrf2/ARE reporter cell assay; Potency: activation; series mostly up to 46.1 µM; activation: at the top concentration; also: nearly all actives have a fitted effect of over 70% in size; as to activation: 0% is about no effect
Procedure, shortened: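 Luminescence from Steady-Glo lysis reagent, read after 30 min, reported ARE-luciferase activity in AREc32_fluc stable cells. Compounds were tested at several concentrations, incubated 24 h at 37 °C with 5% CO2 following overnight seeding.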
Potency is read from the fitted curve at half-maximal effect.

SMILES | Potency | activation
Cc1cc(O)cc2c1C(=O)/C(=C/c1ccco1)O2 | 1.84 µM (active) | –
CCOc1ccccc1NC(=O)C1COc2ccccc2O1 (centres undefined) | 4.61 µM (active) | –
CSc1nc(Oc2ccc3ccccc3c2)c2sccc2n1 | 5.8 µM (active) | –
Cc1ccc(-c2cc(C(F)(F)F)c(C#N)c(SCCC#N)n2)o1 | 2.59 µM (active) | –
O=C1C(Cl)=C(N2CCN(c3ccccc3[N+](=O)[O-])CC2)C(=O)c2ccccc21 | 3.66 µM (active) | –
CC(C)Nc1ccc(-c2nc(-c3ccco3)no2)cc1[N+](=O)[O-] | 2.31 µM (active) | –
Brc1cc(Br)c2nc(-c3cccs3)ccc2c1 | 4.11 µM (active) | –
O=C(CCS(=O)(=O)c1ccccc1)Nc1nc2c(s1)COc1ccccc1-2 | 6.51 µM (active) | –
Clc1ccc(-c2nnc(-c3cccc4ccccc34)o2)cc1 | 1.84 µM (active) | –
CCn1c(NC(=O)c2cccs2)nc2ccccc21 | 5.17 µM (active) | –
Clc1nnc(NN=C2CCCC2)c2ccccc12 | 4.61 µM (active) | –
Clc1ccsc1-c1csc(-c2cccnc2)n1 | 2.06 µM (active) | –
c1ccc(N2CC3COc4ccccc4C3=N2)cc1 (centres undefined) | 2.59 µM (active) | –
COC(=O)c1ccccc1NC(=O)c1cc(-c2ccco2)on1 | 3.26 µM (active) | –
CN1C2CCC1/C(=C\c1ccccc1)C(=O)/C2=C\c1ccccc1 | 2.91 µM (active) | –
Fc1ccc2nncc(SCc3ccccc3Cl)c2c1 | 2.06 µM (active) | –
CC(=O)N1CCc2c(sc(NC(=O)CCS(=O)(=O)c3ccccc3)c2C#N)C1 | 18.4 µM (active) | –
O=C(CN1CCN(Cc2ccccc2)CC1)N/N=C\C=C/c1ccco1 | 20.6 µM (active) | –
COc1cc(OC)c(NC(=O)c2ccco2)cc1Cl | 13 µM (active) | –
O=C(Oc1ccccc1/C=C\C(=O)c1cc2ccccc2o1)c1ccccc1 | 4.61 µM (active) | –
Cc1nnc2n1N=CC=C(c1ccccc1)S2 | 3.66 µM (active) | –
Cc1nc([N+](=O)[O-])c(Br)n1Cc1ccccc1 | 20.6 µM (active) | –

SMILES | Potency | activation
COc1cc(Cl)cc(/C=C/c2ccc3cccc(O)c3n2)c1OC | 2.31 µM (active) | –
Cc1nc(Nc2ccccc2F)c2oc3ccccc3c2n1 | 2.31 µM (active) | –
CCOC(=O)c1c(NC(=O)/C=C/c2ccc(C)o2)sc(C)c1C | 3.26 µM (active) | –
c1cc2c3c(cccc3c1)NN=N2 | 20.6 µM (active) | –
Cc1cc(CNC(=O)c2cccc([N+](=O)[O-])c2)c2ccccc2n1 | – | 20.2% (inactive)
C/C(=N\Nc1ccc(F)cc1F)c1ccc(Br)s1 | 16.4 µM (active) | –
CCCNc1ccc(-c2nc(-c3ccco3)no2)cc1[N+](=O)[O-] | 2.31 µM (active) | –
CSc1nsc(SC)c1C(=O)Nc1ccc(Cl)cc1 | 4.61 µM (active) | –
Cn1c(SCC(=O)N/N=C/C=C\c2ccco2)nc2ccccc21 | 2.59 µM (active) | –
Cc1c(=O)n(OCc2ccc(Cl)cc2)c2ccccc2[n+]1[O-] | 1.64 µM (active) | –
O=C1C(=Cc2ccco2)CCCC1=Cc1ccco1 | 3.26 µM (active) | –
CC(=O)NCCNc1nc2cc(-c3cscc3C)sc2c(=O)n1C | 1.3 µM (active) | –
O=C(/C=C/Nc1ccc(F)c(Cl)c1)c1ccco1 | 1.3 µM (active) | –
CCOc1ncccc1-c1nc(-c2cccs2)no1 | 18.4 µM (active) | –
O=C(Nc1nc2c(Cl)cccc2s1)c1ccc([N+](=O)[O-])o1 | 3.66 µM (active) | –
COC(=O)c1scc(C)c1NC(=O)c1ccc(Cl)cc1 | 3.66 µM (active) | –
O=C(CCS(=O)(=O)c1ccccc1)Nc1nc2ccc(F)cc2s1 | 18.4 µM (active) | –
COc1c(Cl)cc(C(=O)NCc2ccco2)cc1Cl | 14.6 µM (active) | –
O=C(NNC(=O)c1nc(Cl)ccc1Cl)c1ccc(F)cc1 | 11.6 µM (active) | –
COc1ccc(NC(=O)c2cc(-c3ccco3)on2)c(OC)c1 | 2.31 µM (active) | –
COc1ccc(-c2cc3ccccc3oc2=O)cc1NC(=O)c1ccc([N+](=O)[O-])o1 | 3.26 µM (active) | –
c1ccc2nc3c(ccc4ccccc43)cc2c1 | 9.2 µM (active) | –

SMILES | Potency | activation
O=c1oc2ccccc2nc1/C=C(\O)c1ccc(Br)cc1 | 20.6 µM (active) | –
NC(=O)c1nc(Nc2ccccc2)sc1NC(=O)c1ccccc1Br | 2.31 µM (active) | –
O=[N+]([O-])c1cccc2ccc(/C=C/c3ccc(F)cc3)nc12 | 1.84 µM (active) | –
CCOc1ccccc1NC(=S)NC(=O)c1ccco1 | 10.3 µM (active) | –
COc1cc(/C=N/Nc2ccccn2)cc(OC)c1O | 5.8 µM (active) | –
Cc1ccc(-c2cc(-c3cccc(F)c3)n[nH]2)c(O)c1 | 2.59 µM (active) | –
CCC/C(=N\NC(=O)c1ccco1)c1ccc(Cl)s1 | 5.17 µM (active) | –
Cc1cccc(C)c1NC(=S)NC(=O)c1cccc(Cl)c1 | 3.26 µM (active) | –
Cc1cc(C)n2nc(-c3ccc(F)cc3)cc2n1 | 20.6 µM (active) | –
Cc1cccc(N=C/C(C(=O)C(F)(F)F)=C(\O)c2ccco2)c1 | 20.6 µM (active) | –
Cc1ccc([N+](=O)[O-])cc1NC(=O)c1ccccc1 | 7.31 µM (active) | –
O=C(NC(=S)Nc1cc(C(F)(F)F)ccc1Cl)c1ccccc1 | 2.91 µM (active) | –
O=C(N=Nc1c(O)[nH]c2ccc(Br)cc12)c1ccco1 | 3.26 µM (active) | –
CCCCn1c(O)c(N=Nc2ccccn2)c2ccccc21 | 2.91 µM (active) | –
Cc1cccn2c(=O)c(C=NCCO)c(NCc3ccco3)nc12 | 2.59 µM (active) | –
Nc1ccccc1C=C1Cc2ccccc2C1=O | 3.66 µM (active) | –
O=C1Nc2ccccc2SC1=Cc1ccccc1 | 2.91 µM (active) | –
c1ccc(-c2cc3c(-n4cccc4)ncnc3o2)cc1 | 2.06 µM (active) | –
Cn1c(=O)c(C(=O)NNC(=O)c2ccccc2F)c(O)c2ccccc21 | 2.31 µM (active) | –
Cc1csc2c(=O)sc(NC(=O)c3cccs3)nc12 | 4.11 µM (active) | –
